According to PubChem BioAssay AID504339 (National Center for Advancing Translational Sciences (NCATS), 2011):
Screen size: about 390,000 compounds; about 17,000 (4.4%) were called active. Roughly 8% stayed inconclusive and do not appear here. Calls follow the shape of the dose curve; as a rule, active = well fitted inhibition curve with a large enough effect; inconclusive = small, poorly fitted or top-dose-only effect; inactive = no such curve, though single readings can be large or run the other way. The full list was thinned out, with actives kept by preference.

Each compound was assayed against Lysine-specific demethylase 4A (Homo sapiens) (UniProt O75164) (assay: qHTS Assay for Inhibitors of JMJD2A-Tudor Domain). Conditions: AlphaScreen JMJD2A-Tudor / H3K4me3 peptide binding; series mostly up to 114 µM; activity change, negative = inhibition: at the top concentration.
Lysine-specific demethylase 4A (Homo sapiens), sequence (O75164 whole entry, looked up, the tested form may be a part): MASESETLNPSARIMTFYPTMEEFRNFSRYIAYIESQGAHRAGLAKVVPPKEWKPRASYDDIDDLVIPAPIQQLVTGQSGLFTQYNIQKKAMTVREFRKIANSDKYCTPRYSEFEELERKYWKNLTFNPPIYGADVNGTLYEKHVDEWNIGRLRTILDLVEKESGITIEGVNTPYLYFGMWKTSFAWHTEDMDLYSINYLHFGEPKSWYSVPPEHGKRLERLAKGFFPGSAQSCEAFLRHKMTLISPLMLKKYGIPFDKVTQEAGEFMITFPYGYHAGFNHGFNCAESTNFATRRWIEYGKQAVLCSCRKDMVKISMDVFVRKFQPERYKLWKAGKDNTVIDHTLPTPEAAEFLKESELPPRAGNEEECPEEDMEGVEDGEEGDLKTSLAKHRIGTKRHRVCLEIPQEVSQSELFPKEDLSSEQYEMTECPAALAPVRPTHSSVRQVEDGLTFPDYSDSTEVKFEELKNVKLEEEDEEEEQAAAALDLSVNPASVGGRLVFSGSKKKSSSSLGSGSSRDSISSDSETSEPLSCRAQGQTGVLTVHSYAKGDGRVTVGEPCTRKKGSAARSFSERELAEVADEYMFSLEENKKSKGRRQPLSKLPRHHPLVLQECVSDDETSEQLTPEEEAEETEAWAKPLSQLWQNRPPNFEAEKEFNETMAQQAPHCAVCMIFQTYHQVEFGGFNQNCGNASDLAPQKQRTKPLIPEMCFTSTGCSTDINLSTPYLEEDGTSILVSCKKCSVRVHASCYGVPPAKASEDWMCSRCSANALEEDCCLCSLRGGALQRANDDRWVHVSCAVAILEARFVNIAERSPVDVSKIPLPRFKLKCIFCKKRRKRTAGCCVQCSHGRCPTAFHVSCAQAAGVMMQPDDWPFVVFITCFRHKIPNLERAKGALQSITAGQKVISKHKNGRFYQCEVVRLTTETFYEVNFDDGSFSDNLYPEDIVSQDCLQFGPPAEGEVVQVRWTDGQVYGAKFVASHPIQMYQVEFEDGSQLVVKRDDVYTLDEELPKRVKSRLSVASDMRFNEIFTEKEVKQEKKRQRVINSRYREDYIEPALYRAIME
% is scaled to controls: 0 for no effect and ±100 for the full control effect; potency is read from the fitted curve at half-maximal effect.
Also: nearly all actives have a fitted effect of over 50% in size.

Activity change, negative = inhibition, inactive:
COCCCNC(=O)c1ccc2c(c1)ncn2-c1ccccc1OC 14.4%
O=C(Nc1ccccc1)O/N=C1\CCCCC1c1ccc([N+](=O)[O-])cc1[N+](=O)[O-] (centres undefined) -16.2%
Cc1cc(NC(=O)C(C)SCC(=O)Nc2ccccc2N2CCCCC2)no1 (centres undefined) -23.4%
O=C(c1cccc(Cl)c1)N1CCN(Cc2ccccc2)CC1 -11%
Cc1ccc(C)c(N2CCN(C(=O)Cc3c(C(=O)O)c(C)cn3C)CC2)c1 -20.3%
CCC(C)NC(=O)Cn1c(=O)n(-c2ccc(Cl)cc2)c(=O)c2c3c(sc21)CCCC3 (centres undefined) -4.1%
O=C(CSC1=Nc2ccccc2C2=NC(c3ccccc3)C(=O)N12)NCC1CCCO1 (centres undefined) 0.929%
COc1c(Cl)cc(Cl)cc1C(=O)Nc1cccc2cccnc12 -11.9%
CCCC(=O)N1c2ccc(-c3csc(N)n3)cc2CC1C (centres undefined) -22.4%
O=C(c1ccc2c(c1)N(Cc1ccccc1)C(=O)c1ccccc1S2(=O)=O)N1CCC(Cc2ccccc2)CC1 -15.2%
Cc1cc(C)cc(NC(=O)Cn2c(=O)c3ccccc3n3nncc23)c1 -25.2%
CCCCN(CC)CCCNC(=O)c1nn(C)c2c1CSc1ccccc1-2 6.62%
Cc1noc(/C=C/N(C)C)c1S(=O)(=O)N1CCCC(C(=O)Nc2cccc(F)c2)C1 (centres undefined) 0.662%
COc1ccc(C(=O)Nc2onc3c2CCCC3)cc1 -17.7%
COC(=O)c1ccccc1NS(=O)(=O)c1ccc2c(c1)CCCN2C(C)=O -8.33%
Cc1ccc(S(=O)(=O)N2CCC(C(=O)N3CCCCCCC3)CC2)cc1 -7.56%
CCCCNC(=O)C1CCC(=O)N1CCc1ccccc1 (centres undefined) -11.4%
COc1ccc(C(=O)NC(=O)CSc2nnc(-c3ccco3)n2-c2ccccc2)cc1 -4.05%
CN1CCN(CCCNC(=O)c2ccc(/C=C3\Oc4ccccc4N(Cc4ccc(Cl)cc4)C3=O)cc2)CC1 -1.17%
Cc1cc(=O)c2cc(C(=O)Nc3cccc(C)c3C)ccc2[nH]1 -3.31%
COc1ccccc1C1C(C(=O)N2CCCCC2)=C(C)Nc2nc3ccccc3n21 (centres undefined) -17.1%
CCOC(=O)NN1C(=O)c2ccccc2NC1c1cccc(O)c1 (centres undefined) -2.14%
O=C(c1cccc(Cl)c1)N1CCN(CCc2ccncc2)CC1 -0.662%
COc1ccccc1OCCCn1c(-c2ccc(Cl)cc2)nc2ccccc2c1=O 19%
Cc1ccccc1OCC(=O)Nc1nnc(S(=O)(=O)N2CCCC2)s1 -10.3%
COc1ccc(CCN2C(=O)N(c3cccc(OC)c3)C(=O)C2CC(=O)Nc2ccccc2)cc1 (centres undefined) -21.2%
CCc1nn(CC(=O)NCC(C)c2ccccc2)c(=O)c2cc3occc3n12 (centres undefined) 1.34%
Nc1nnnn1/N=C/c1cccs1 -10.4%
Cc1cccc(NC(=O)CSc2nc3c([nH]c4ccccc43)c(=O)n2-c2cc(C)cc(C)c2)c1 -2.26%
COc1ccc(CNc2nc(-c3ccccc3)nn2C(=O)c2ccccc2OC)cc1 10.7%
C#CC(C)(CC)NC(=O)Cn1nnc(-c2ccc(OCc3c(F)cccc3Cl)cc2)n1 (centres undefined) -20.5%
CCCCn1c(=S)[nH]c2cc(S(=O)(=O)N3CCCCC3)ccc21 -17.6%
Cc1ccccc1CNC(=O)c1cccc(NC(=O)c2nsc3ccccc23)c1 -2.6%
COc1ccc(CCNS(=O)(=O)c2cccc3cccnc23)cc1OC -18.8%
CCCCOc1ccc(C(C)(O)CCN2CCOCC2)cc1 (centres undefined) -11.1%
CC(NS(=O)(=O)c1ccc(OCC(=O)N2CCCC2)cc1)c1ccccc1 (centres undefined) -20%
CCOc1ccc(NC(=O)CCc2c(C)nn(-c3ccc(N4CCCC4)nn3)c2C)cc1 -22.7%
CCS(=O)(=O)N1Cc2ccccc2CC1C(=O)Nc1ccc(OC)cc1OC (centres undefined) -9.15%
CC1CCCN(c2cc3c(cc2F)c(=O)c(S(=O)(=O)c2cccc(Cl)c2)cn3Cc2ccccc2)C1 (centres undefined) -8.25%
Cc1ccc(C)c(Cn2c(C(=O)O)c(CNCc3cccs3)c3ccccc32)c1 -32.7%
CCn1c2ccccc2c2cc(NC(=O)COc3ccc(C)cc3C)ccc21 -4.5%
CN(C(=O)CCN1C(=O)/C(=C/c2ccccc2F)SC1=S)C1CCS(=O)(=O)C1 (centres undefined) -19.3%
COc1cccc(-n2c(=S)sc3c(=O)n(-c4ccccc4OC)c(SCC4OCCO4)nc32)c1 -30.1%
CS(=O)(=O)c1ccc2c(c1)SC1=NC(=O)/C(=C/c3ccco3)C(=N)N12 -34%
CCCSc1nc2sc3c(c2c(=O)n1-c1cccc(Br)c1)CC(C)(C)OC3 -6.23%
Cn1nnnc1SCC(=O)N1CCN(Cc2ccccc2)CC1 -0.746%
CCC(=O)Nc1cccc(-c2nc3cc(C)ccc3o2)c1 2.56%
COc1ccc(C(=O)Nc2ccc(-n3nncc3-c3ccccc3)cc2)cc1OC -34.3%
Cc1nc(SCC(=O)Nc2ccc(C(=O)O)cc2)n[nH]1 -1.03%
COc1ccccc1-c1cc(C(F)(F)F)nc(S(=O)(=O)CCCC(=O)Nc2cc(C)ccc2O)n1 -24.2%
CC1CCN(S(=O)(=O)c2ccc3c(c2)N(CC(=O)NCc2ccccc2Cl)C(=O)CO3)CC1 -1.32%
CCOc1ccc(CCNC(=O)c2csc3c2CCCCC3)cc1 -11.6%
Cc1ccc(NC(=S)N(Cc2ccco2)C(C)c2cccs2)cc1 (centres undefined) -7.04%
Cc1c(NC(=O)Cc2ccccc2)cccc1-c1nc2cccnc2s1 -22.5%
CCC(CC)c1nn2cc(-c3ccccc3)nc2s1 33.3%
COc1cccc(NC(=O)CN(C)C(=O)/C=C/c2cn(-c3ccccc3)nc2-c2cccs2)c1 -21.9%
CCOc1ccc(-c2nnn(CC(=O)N3CCN(c4ccc(OC)cc4)CC3)n2)cc1OCC -19%
CCN(CCCNC(=O)Cn1ncc2c3ccccc3n(C)c2c1=O)Cc1ccccc1 -12.1%
CC(=O)N1CCCc2cc(S(=O)(=O)Nc3ccc(Cl)cc3F)ccc21 -28.7%
Cc1ccc(C)c(Oc2c(C(F)(F)F)oc3c(CN4CCN(C)CC4)c(O)ccc3c2=O)c1 -15.4%
COc1ccc(NC(=O)c2ccc3nc(CCc4ccccc4)oc3c2)c(OC)c1 -22.4%
Cc1nn(-c2ccc(N3CCCCC3)nn2)c(C)c1CCC(=O)NCc1ccc(F)cc1 -23.3%
COc1ccc(-c2onc(C)c2C)cc1S(=O)(=O)NCCc1ccccc1 -11%
CCC(CO)Oc1cc(NC(=O)c2ccc(Cl)cc2)c2ncn(C(C)C)c2c1 (centres undefined) -21.4%
CN(C)c1nccc(NCc2ccccc2)c1C#N -7.38%
COc1ccc(CNc2nc(NCc3ccc(OC)cc3)c3ncn(C4CCCC4)c3n2)cc1 -20.8%
CCOC(=O)c1cccc(NC(=O)c2cc(S(=O)(=O)N3CCCC(C)C3)cn2C)c1 (centres undefined) -16%
CC1CCCCN1Cc1c(O)ccc2c(=O)c(-c3cccc(Cl)c3)c(C(F)(F)F)oc12 (centres undefined) -9.62%
O=C(CN1C(=O)CCn2nc(-c3ccccc3)cc21)NCc1ccccc1 -17.2%
Cc1nc2c(-c3ccccc3)c(C)nn2c(C)c1CCC(=O)NCCc1ccccc1 -5.39%
CC(=O)N1CCc2cc(Br)cc(S(=O)(=O)CCC(=O)NCCc3ccc(Cl)cc3)c21 -8.19%
Cn1c(=O)oc2cc(S(=O)(=O)CCC(=O)NCCc3ccc(Cl)cc3)ccc21 4.85%
COc1ccc(Cl)cc1NC(=O)CCS(=O)(=O)c1cc2c(cc1C)NC(=O)CO2 -11.8%
COc1ccc(Cl)cc1NC(=O)CN(C)C(=O)c1ccc2n[nH]nc2c1 -12.5%
COc1ccc(Cl)cc1NC(=O)CN(C)CC(=O)Nc1ccc2c(c1)OCO2 -21.9%
COc1ccc(Cl)cc1NC(=O)CCC(=O)c1ccc(C)cc1 -3.53%
CCCOc1ccc(-c2cccc(NS(=O)(=O)c3ccccc3)c2)nn1 -19.9%
COc1ccc(OC)c(-c2csc(-c3c(N)c(C(=O)c4ccccc4)n4ccccc34)n2)c1 -11.1%
CCc1ccc(C(=O)CC2(O)C(=O)N(CCc3ccccc3)c3ccc(Br)cc32)cc1 (centres undefined) -21.5%
C=C1CCN(Cc2ccc(OC)cc2)S(=O)(=O)c2ccccc21 5.52%

Potency, active:
Cc1nc([N+](=O)[O-])nn1C12CC3CC(CC(Br)(C3)C1)C2 56.2 µM
c1ccc(CSc2nnc(-c3ccco3)c(-c3ccco3)n2)cc1 17.8 µM
CCS(=O)(=O)C1=NSC2=NC(=O)/C(=C\c3ccc(OS(=O)(=O)c4ccccc4)cc3)C(=N)N21 44.7 µM
Oc1ccccc1/C=N/n1c(-c2cccs2)n[nH]c1=S 22.4 µM
CCOc1cccc2c1N[C@@H](c1ccc(C(=O)O)cc1)[C@H]1CC=C[C@@H]21 22.4 µM
O=C(O)C(c1ccccc1)N1C(=O)/C(=C\c2ccc(-c3cccc(Cl)c3)o2)SC1=S (centres undefined) 20 µM
O=C(CSc1nccn1-c1ccc(F)cc1)Nc1cccc2ccccc12 28.2 µM
O=[N+]([O-])c1ccc(Oc2ccc(F)cc2Br)c2ccncc12 44.7 µM
Cc1ccc(Nc2cc(C)nc3c(C)ccc([N+](=O)[O-])c23)cc1 35.5 µM
Cc1ccc(NN=Nc2nc3c([nH]2)c(=O)n(C)c(=O)n3C)cc1 14.1 µM
Clc1ccccc1CSc1nnc(-c2ccco2)c(-c2ccco2)n1 22.4 µM
Cc1n[nH]c(=S)n1/N=C/c1ccc(Br)o1 7.94 µM
Clc1ccc(CSc2nncn3c2cc2occc23)cc1 39.8 µM
COc1ccc(N2CCN(Cc3ccc(Br)s3)CC2)cc1 3.55 µM
Cc1ccc(OCc2nnc(SC3CCc4ccccc4C3=O)n2C)cc1 (centres undefined) 28.2 µM
CCN(CC)S(=O)(=O)c1ccc(NC(=O)c2cccnc2Cl)c(NC(=O)c2cccnc2Cl)c1 31.6 µM
O=C(CCS(=O)(=O)c1ccc(Br)cc1)NCCc1ccc(Cl)cc1 63.1 µM
C=CCOc1cccc(CNn2cn[nH]c2=S)c1 22.4 µM
COc1ccc(OC)c(CNC(=O)Cn2nc(C)c3c(C)n(-c4ccc(C)cc4)nc3c2=O)c1 35.5 µM
